# How the values were obtained:
# Assay in all cases: DAPPL (digital affinity profiling via proximity ligation, sequencing); 10 mM Tris-HCl pH 7.5, 50 mM NaCl, 1 mM DTT, 4% glycerol, room temperature, 30 min; GST-TFs on glutathione beads, 16-mer random dsDNA library, 0.1% formaldehyde crosslink after washing; high values mean tight binding
# [1] = target: T1, FEV (Homo sapiens, UniProt Q99581 1-238); details: protein: recombinant; tags: N-terminal GST; dsDNA, one strand shown
# T1 sequence: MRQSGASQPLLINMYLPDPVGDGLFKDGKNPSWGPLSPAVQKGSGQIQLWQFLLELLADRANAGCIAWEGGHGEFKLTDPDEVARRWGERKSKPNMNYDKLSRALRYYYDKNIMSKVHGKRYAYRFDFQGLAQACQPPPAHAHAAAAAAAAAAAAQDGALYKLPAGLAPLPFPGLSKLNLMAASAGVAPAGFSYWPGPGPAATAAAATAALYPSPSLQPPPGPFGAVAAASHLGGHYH
# Method in brief: (§1)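 Pools of DNA-barcoded human transcription factors, expressed in yeast as GST fusions on glutathione beads and combined with a tag-only sample, were incubated with 200 nmole of a 16-mer random double-stranded DNA library. Incubation took 30 min at room temperature in Tris/NaCl/DTT/glycerol buffer and was followed by washing, 0.1% formaldehyde crosslinking, proximity ligation (BsaI/T4 ligase, 1 h, 37 °C), PCR amplification and sequencing on an Illumina NextSeq500. Binding signal is the ratio of a hexamer's read frequency for a factor to its frequency for the tag-only sample.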
# [2] = target: ETV5 (Homo sapiens, UniProt P41161 1-510); details: protein: recombinant; tags: N-terminal GST; dsDNA, one strand shown
# ETV5, sequence (P41161 whole entry): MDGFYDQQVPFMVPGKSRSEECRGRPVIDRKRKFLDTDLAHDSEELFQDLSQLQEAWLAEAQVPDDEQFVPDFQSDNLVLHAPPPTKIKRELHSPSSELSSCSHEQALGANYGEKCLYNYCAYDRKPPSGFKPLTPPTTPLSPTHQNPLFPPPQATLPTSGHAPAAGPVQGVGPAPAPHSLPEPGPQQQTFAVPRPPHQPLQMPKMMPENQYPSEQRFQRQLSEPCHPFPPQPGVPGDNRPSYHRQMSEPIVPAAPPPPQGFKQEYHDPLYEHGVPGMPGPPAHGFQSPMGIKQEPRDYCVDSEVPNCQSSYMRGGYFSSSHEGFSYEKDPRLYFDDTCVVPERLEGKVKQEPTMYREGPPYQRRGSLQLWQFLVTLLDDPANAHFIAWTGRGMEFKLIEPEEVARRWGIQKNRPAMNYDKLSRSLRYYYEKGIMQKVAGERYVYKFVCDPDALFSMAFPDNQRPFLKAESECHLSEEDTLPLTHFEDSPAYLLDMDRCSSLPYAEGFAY
# Method in brief: as §1
# [3] = target: HSF1 (Homo sapiens, UniProt Q00613 1-529); details: protein: recombinant; tags: N-terminal GST; chain copies: 3; dsDNA, one strand shown
# HSF1, sequence (Q00613 whole entry): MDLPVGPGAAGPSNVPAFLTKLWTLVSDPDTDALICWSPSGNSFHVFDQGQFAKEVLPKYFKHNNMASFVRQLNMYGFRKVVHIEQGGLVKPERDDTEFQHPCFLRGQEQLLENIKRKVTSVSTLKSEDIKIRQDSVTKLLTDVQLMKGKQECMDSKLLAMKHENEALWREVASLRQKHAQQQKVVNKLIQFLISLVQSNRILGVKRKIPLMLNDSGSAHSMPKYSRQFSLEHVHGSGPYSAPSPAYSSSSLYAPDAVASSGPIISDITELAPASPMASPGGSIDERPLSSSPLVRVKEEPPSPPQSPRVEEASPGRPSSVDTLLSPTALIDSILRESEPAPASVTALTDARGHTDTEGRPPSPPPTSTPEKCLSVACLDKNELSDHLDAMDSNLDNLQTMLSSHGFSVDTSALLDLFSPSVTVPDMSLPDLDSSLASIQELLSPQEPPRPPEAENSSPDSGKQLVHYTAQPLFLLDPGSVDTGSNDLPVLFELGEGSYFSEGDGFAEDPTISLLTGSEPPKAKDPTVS
# Method in brief: as §1
# [4] = target: T2, SPIC (Homo sapiens, UniProt Q8N5J4 1-248); details: protein: recombinant; tags: N-terminal GST; dsDNA, one strand shown
# T2 sequence: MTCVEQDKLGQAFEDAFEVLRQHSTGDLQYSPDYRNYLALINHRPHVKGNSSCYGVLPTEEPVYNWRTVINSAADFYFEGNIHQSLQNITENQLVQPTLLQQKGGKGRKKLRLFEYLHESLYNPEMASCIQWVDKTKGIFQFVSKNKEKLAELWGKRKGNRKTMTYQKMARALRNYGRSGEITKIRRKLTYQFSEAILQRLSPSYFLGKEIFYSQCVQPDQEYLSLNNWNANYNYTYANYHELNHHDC
# Method in brief: as §1
# [5] = target: ELF4 (Homo sapiens, UniProt Q99607 1-663); details: protein: recombinant; tags: N-terminal GST; dsDNA, one strand shown
# ELF4, sequence (Q99607 whole entry): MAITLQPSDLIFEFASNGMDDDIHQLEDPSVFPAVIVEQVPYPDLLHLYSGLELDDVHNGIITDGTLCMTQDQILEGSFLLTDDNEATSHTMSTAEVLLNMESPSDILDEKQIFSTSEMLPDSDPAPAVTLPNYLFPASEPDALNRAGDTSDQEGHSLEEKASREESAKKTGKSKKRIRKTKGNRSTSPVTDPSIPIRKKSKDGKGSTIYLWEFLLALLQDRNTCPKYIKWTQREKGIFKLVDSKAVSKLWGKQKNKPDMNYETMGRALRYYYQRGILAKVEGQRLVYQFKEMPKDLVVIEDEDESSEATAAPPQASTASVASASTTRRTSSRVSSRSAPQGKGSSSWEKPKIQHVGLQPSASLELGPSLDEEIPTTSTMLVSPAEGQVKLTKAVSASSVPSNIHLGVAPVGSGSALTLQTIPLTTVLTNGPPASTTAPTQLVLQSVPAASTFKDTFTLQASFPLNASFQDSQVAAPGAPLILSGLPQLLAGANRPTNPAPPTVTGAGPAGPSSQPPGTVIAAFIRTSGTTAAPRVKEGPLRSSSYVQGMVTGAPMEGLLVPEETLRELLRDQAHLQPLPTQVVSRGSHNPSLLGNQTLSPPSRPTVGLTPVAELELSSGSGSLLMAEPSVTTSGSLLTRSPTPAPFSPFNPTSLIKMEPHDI
# Method in brief: as §1
# [6] = target: T3, ELK4 (Homo sapiens, UniProt P28324-2 1-405); details: protein: recombinant; tags: N-terminal GST; dsDNA, one strand shown
# T3 sequence: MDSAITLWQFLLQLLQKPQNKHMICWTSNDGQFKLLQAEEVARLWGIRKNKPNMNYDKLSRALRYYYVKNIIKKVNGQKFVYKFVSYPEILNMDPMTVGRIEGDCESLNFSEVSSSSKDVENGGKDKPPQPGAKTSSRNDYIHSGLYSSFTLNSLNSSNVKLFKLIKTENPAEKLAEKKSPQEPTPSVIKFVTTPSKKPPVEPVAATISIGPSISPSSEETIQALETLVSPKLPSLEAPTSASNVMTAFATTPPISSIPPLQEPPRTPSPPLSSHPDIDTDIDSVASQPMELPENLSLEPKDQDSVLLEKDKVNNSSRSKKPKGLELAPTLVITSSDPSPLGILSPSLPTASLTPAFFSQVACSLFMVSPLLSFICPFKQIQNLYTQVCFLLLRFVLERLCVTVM
# Method in brief: as §1
# [7] = target: T4, ETV2 (Homo sapiens, UniProt O00321 1-342); details: protein: recombinant; tags: N-terminal GST; dsDNA, one strand shown
# T4 sequence: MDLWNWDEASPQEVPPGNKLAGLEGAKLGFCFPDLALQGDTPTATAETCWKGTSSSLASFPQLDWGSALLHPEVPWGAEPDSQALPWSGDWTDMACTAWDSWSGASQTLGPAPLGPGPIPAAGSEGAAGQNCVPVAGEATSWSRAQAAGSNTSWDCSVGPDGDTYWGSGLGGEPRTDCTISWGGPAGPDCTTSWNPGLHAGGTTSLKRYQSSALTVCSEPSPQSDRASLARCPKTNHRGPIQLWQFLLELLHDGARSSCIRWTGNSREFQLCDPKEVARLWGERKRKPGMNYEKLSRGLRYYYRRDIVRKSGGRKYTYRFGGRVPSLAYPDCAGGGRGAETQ
# Method in brief: as §1
# [8] = target: T5, ELF3 (Homo sapiens, UniProt P78545 1-371); details: protein: recombinant; tags: N-terminal GST; dsDNA, one strand shown
# T5 sequence: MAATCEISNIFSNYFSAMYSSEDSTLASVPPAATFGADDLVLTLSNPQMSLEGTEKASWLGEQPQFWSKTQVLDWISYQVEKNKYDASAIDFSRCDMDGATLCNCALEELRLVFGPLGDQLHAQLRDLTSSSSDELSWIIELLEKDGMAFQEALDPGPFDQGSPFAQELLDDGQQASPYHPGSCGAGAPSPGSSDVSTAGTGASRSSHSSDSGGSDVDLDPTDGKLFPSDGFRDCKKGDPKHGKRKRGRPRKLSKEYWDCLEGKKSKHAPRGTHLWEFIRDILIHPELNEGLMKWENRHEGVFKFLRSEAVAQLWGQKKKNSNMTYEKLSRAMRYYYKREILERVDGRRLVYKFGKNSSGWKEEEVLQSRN
# Method in brief: as §1
# [9] = target: CRX (Homo sapiens, UniProt O43186 1-299); details: protein: recombinant; tags: N-terminal GST; dsDNA, one strand shown
# CRX, sequence (O43186 whole entry): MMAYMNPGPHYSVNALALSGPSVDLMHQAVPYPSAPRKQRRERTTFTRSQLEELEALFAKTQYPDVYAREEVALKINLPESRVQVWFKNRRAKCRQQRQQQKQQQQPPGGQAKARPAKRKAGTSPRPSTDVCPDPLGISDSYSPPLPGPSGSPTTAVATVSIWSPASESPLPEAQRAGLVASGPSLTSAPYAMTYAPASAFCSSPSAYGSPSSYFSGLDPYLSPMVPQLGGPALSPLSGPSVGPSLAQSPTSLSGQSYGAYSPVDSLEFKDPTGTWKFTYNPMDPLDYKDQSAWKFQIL
# Method in brief: as §1
# [10] = target: ETV1 (Homo sapiens, UniProt P50549 1-477); details: protein: recombinant; tags: N-terminal GST; dsDNA, one strand shown
# ETV1, sequence (P50549 whole entry): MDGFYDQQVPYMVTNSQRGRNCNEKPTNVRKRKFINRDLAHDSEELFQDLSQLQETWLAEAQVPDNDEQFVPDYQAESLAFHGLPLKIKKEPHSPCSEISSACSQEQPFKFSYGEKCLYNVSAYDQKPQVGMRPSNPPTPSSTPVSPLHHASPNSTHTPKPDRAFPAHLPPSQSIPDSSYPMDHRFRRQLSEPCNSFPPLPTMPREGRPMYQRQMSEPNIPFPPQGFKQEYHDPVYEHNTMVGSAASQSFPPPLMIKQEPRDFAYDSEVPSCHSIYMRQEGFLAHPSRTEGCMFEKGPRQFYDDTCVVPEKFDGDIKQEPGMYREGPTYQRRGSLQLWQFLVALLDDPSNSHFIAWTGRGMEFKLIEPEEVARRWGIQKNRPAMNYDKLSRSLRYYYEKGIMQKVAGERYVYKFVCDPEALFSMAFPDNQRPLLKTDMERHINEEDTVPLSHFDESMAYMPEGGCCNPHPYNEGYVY
# Method in brief: as §1
Sequence,binding signal [1],binding signal [2],binding signal [3],binding signal [4],binding signal [5],binding signal [6],binding signal [7],binding signal [8],binding signal [9],binding signal [10]
TCCACA,"1.21 fold enrichment (6-mer frequency, TF over GST control)","1.25 fold enrichment (6-mer frequency, TF over GST control)","1.36 fold enrichment (6-mer frequency, TF over GST control)","1.31 fold enrichment (6-mer frequency, TF over GST control)","1.27 fold enrichment (6-mer frequency, TF over GST control)","1.25 fold enrichment (6-mer frequency, TF over GST control)","1.17 fold enrichment (6-mer frequency, TF over GST control)","1.22 fold enrichment (6-mer frequency, TF over GST control)","1.1 fold enrichment (6-mer frequency, TF over GST control)","1.15 fold enrichment (6-mer frequency, TF over GST control)"
TTTTGG,"1.38 fold enrichment (6-mer frequency, TF over GST control)","1.55 fold enrichment (6-mer frequency, TF over GST control)","1.44 fold enrichment (6-mer frequency, TF over GST control)","1.38 fold enrichment (6-mer frequency, TF over GST control)","1.41 fold enrichment (6-mer frequency, TF over GST control)","1.45 fold enrichment (6-mer frequency, TF over GST control)","1.6 fold enrichment (6-mer frequency, TF over GST control)","1.44 fold enrichment (6-mer frequency, TF over GST control)","1.6 fold enrichment (6-mer frequency, TF over GST control)","1.55 fold enrichment (6-mer frequency, TF over GST control)"
TCCGTA,"1.43 fold enrichment (6-mer frequency, TF over GST control)","1.62 fold enrichment (6-mer frequency, TF over GST control)","1.1 fold enrichment (6-mer frequency, TF over GST control)","1.56 fold enrichment (6-mer frequency, TF over GST control)","1.47 fold enrichment (6-mer frequency, TF over GST control)","1.6 fold enrichment (6-mer frequency, TF over GST control)","1.63 fold enrichment (6-mer frequency, TF over GST control)","1.47 fold enrichment (6-mer frequency, TF over GST control)","1.21 fold enrichment (6-mer frequency, TF over GST control)","1.47 fold enrichment (6-mer frequency, TF over GST control)"
CGGCTC,"1.33 fold enrichment (6-mer frequency, TF over GST control)","1.28 fold enrichment (6-mer frequency, TF over GST control)","1.21 fold enrichment (6-mer frequency, TF over GST control)","1.23 fold enrichment (6-mer frequency, TF over GST control)","1.35 fold enrichment (6-mer frequency, TF over GST control)","1.22 fold enrichment (6-mer frequency, TF over GST control)","1.42 fold enrichment (6-mer frequency, TF over GST control)","1.48 fold enrichment (6-mer frequency, TF over GST control)","1.26 fold enrichment (6-mer frequency, TF over GST control)","1.29 fold enrichment (6-mer frequency, TF over GST control)"
TACTTC,"4.27 fold enrichment (6-mer frequency, TF over GST control)","3.65 fold enrichment (6-mer frequency, TF over GST control)","1.43 fold enrichment (6-mer frequency, TF over GST control)","3.27 fold enrichment (6-mer frequency, TF over GST control)","3.17 fold enrichment (6-mer frequency, TF over GST control)","3.03 fold enrichment (6-mer frequency, TF over GST control)","3.6 fold enrichment (6-mer frequency, TF over GST control)","3.4 fold enrichment (6-mer frequency, TF over GST control)","1.48 fold enrichment (6-mer frequency, TF over GST control)","3.6 fold enrichment (6-mer frequency, TF over GST control)"
AAGTCT,"1.07 fold enrichment (6-mer frequency, TF over GST control)","1.12 fold enrichment (6-mer frequency, TF over GST control)","1.25 fold enrichment (6-mer frequency, TF over GST control)","1.04 fold enrichment (6-mer frequency, TF over GST control)","1.06 fold enrichment (6-mer frequency, TF over GST control)","1.13 fold enrichment (6-mer frequency, TF over GST control)","1.06 fold enrichment (6-mer frequency, TF over GST control)","1.13 fold enrichment (6-mer frequency, TF over GST control)","1.28 fold enrichment (6-mer frequency, TF over GST control)","1.09 fold enrichment (6-mer frequency, TF over GST control)"
TCCGAA,"1.24 fold enrichment (6-mer frequency, TF over GST control)","1.31 fold enrichment (6-mer frequency, TF over GST control)","1.48 fold enrichment (6-mer frequency, TF over GST control)","1.43 fold enrichment (6-mer frequency, TF over GST control)","1.21 fold enrichment (6-mer frequency, TF over GST control)","1.23 fold enrichment (6-mer frequency, TF over GST control)","1.46 fold enrichment (6-mer frequency, TF over GST control)","1.1 fold enrichment (6-mer frequency, TF over GST control)","1.28 fold enrichment (6-mer frequency, TF over GST control)","1.19 fold enrichment (6-mer frequency, TF over GST control)"

# Source: publication PMC7862700, “An all-to-all approach to the identification of sequence-specific readers for epigenetic DNA modifications on cytosine”
